Screens from PubChem.
LmPK inhibitor = blocks Leishmania mexicana pyruvate kinase activity; 290,000 tested, 0.37% active; Potency, µM (highest dose often 57.5 µM), for the others: at the top dose activity change, negative = inhibition, hits mostly inhibitors; purified LmPK, Kinase-Glo ATP luminescence, 1 h; AID 1721; Q27686; further: potency means the concentration at half of the fitted maximal effect; on the % scale 0 is the no-effect control and ±100 the full control effect
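Kinase-Glo luminescence read after 1 h RT reaction of 0.1 nM LmPK with 0.5 mM PEP and 0.1 mM ADP. Activity scaled between uninhibited and enzyme-free controls.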
Cycloheximide cs = affects cycloheximide protein synthesis inhibition readout, counter-screen. cell reporter, cycloheximide protein synthesis inhibition counterscreen. max response, %. 300,000 tested, 12% active. AID 2314; in the data active means max response mostly above about 13%, no sharp cut-off; inactive means mostly below about 14%; further: read at 38.3 µM for the half of the compounds with a filed dose; 0% is about no effect
Shiga inhibitor = blocks Shiga toxin action in Vero cells; Vero cells, Shiga toxin protein synthesis inhibition reporter; inhibition, % at 38.7 µM; 290,000 tested, 9.2% active; in the data active means inhibition mostly above about 28%, no sharp cut-off; inactive means mostly below about 43%; further: 0% is about no effect
Giardia FBPA inh-1 = Giardia lamblia aldolase inhibition | A8B2U2 | purified Giardia FBPA | Potency, µM (titrated, usually from 59.6 µM), inactives show top-dose activity, negative = inhibition, usual class: inhibitors | 290,000 tested, 0.71% active | AID 2451; further: potency means the concentration at half of the fitted maximal effect; on the % scale 0 is the no-effect control and ±100 the full control effect; nearly all actives have a fitted effect of over 55% in size
Target sequence (A8B2U2 whole entry, looked up): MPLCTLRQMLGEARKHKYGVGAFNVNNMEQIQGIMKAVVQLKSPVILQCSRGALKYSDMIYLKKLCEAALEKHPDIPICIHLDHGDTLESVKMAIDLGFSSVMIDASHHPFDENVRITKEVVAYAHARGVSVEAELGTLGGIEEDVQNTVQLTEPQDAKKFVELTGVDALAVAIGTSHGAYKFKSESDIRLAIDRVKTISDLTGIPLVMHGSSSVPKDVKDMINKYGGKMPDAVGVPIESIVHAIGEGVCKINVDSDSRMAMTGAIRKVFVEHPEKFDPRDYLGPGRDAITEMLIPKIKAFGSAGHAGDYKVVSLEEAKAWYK
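40 nM FBPA preincubated 10 min at RT with compound (up to 57.5 uM final), then substrate plus GAPDH/TPI/NAD/arsenate coupling and diaphorase/resazurin added. Fluorescence read after 20 min at RT, 525/598 nm.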
NS1 function inh = blocks influenza NS1 protein function. AID 2326. 270,000 tested, 0.4% active. Potency, µM (titrated, usually from 46.1 µM), for inactives: top-dose activity, positive = more growth; calls by dose curve; further: potency means the concentration at half of the fitted maximal effect; actives are rising curves; nearly all actives have a fitted effect of over 50% in size
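Recovery from NS1-induced slow growth read by OD600 in budding yeast switched to galactose assay medium (pH 6.0, -URA) at 1:100 dilution. Compound 23 nl per well; the matching strain lacking NS1 serves as control.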
Giardia growth = Giardia lamblia growth inhibition | shares compounds with Giardia FBPA inh-1 | Giardia lamblia trophozoite growth inhibition | Potency, µM (titrated, usually from 57.5 µM), without a hit: top-dose activity change, negative = inhibition, actives largely listed as inhibitors | 1,500 tested, 5% active;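 further: potency means the concentration at half of the fitted maximal effect; trophozoites exposed to compound for 48 h at 37 °C; on the % scale 0 is the no-effect control and ±100 the full control effect; nearly all actives have a fitted effect of over 70% in size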
Mammal cell tox = mammalian cytotoxicity of Giardia aldolase inhibitor hits; shares compounds with Giardia FBPA inh-1; mammalian cell viability counter-screen, qHTS; Potency, µM (titrated, usually from 57.5 µM), for the others: at the top dose viability change, negative = toxicity, hits mostly inhibitors; 1,500 tested, 4% active;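 further: Chinese hamster ovary cells used as mammalian cytotoxicity surrogate; viability measured as cellular ATP by luminescence; potency means the concentration at half of the fitted maximal effect; compound exposure lasted 48 h before reading; on the % scale 0 is the no-effect control and ±100 the full control effect; nearly all actives have a fitted effect of over 60% in size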
Giardia FBPA inh-2 = confirmation of Giardia fructose-bisphosphate aldolase inhibitors | shares compounds with Giardia FBPA inh-1 | purified Giardia aldolase enzyme activity, qHTS | Potency, µM (highest dose often 57.5 µM), for inactives: at the highest dose activity change, negative = inhibition, usual class: inhibitors | 1,500 tested, 5% active | AID 2787; further: potency means the concentration at half of the fitted maximal effect; on the % scale 0 is the no-effect control and ±100 the full control effect; nearly all actives have a fitted effect of over 45% in size
Rabbit aldolase = rabbit FBP aldolase inhibition by Giardia aldolase hits. shares compounds with Giardia FBPA inh-1. Rabbit muscle FBPA enzyme inhibition, selectivity counter-screen. Potency, µM (highest dose often 57.5 µM), for the others: top-dose activity, negative = inhibition, actives largely listed as inhibitors. 1,500 tested, 4% active. AID 2794; further: potency means the concentration at half of the fitted maximal effect; on the % scale 0 is the no-effect control and ±100 the full control effect; nearly all actives have a fitted effect of over 60% in size
Target sequence (P00883 whole entry, looked up): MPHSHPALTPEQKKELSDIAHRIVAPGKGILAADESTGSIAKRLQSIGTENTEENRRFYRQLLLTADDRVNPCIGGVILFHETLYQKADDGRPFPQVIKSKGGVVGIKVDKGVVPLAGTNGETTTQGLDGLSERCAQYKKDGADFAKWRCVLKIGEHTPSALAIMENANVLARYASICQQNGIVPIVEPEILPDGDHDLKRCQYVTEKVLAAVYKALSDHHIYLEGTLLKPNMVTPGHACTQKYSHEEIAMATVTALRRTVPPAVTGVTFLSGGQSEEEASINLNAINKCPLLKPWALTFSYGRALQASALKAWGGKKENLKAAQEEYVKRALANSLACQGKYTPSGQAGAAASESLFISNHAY
GAPDH counter = counter-screen for Giardia aldolase inhibitors: GAPDH coupling enzyme; shares compounds with Giardia FBPA inh-1; GAPDH coupling enzyme counterscreen, biochemical, qHTS; Potency, µM (top dose mostly 57.5 µM), for inactives: at the top dose activity change, negative = inhibition, hits mostly inhibitors; 1,500 tested, 6% active; further: potency means the concentration at half of the fitted maximal effect; on the % scale 0 is the no-effect control and ±100 the full control effect; nearly all actives have a fitted effect of over 55% in size
Active calls of the source: *; ? = inconclusive; nt = not tested or not shown; [ ] = dose if it differs, or a comment. Compounds with a hit are over-represented: about 14% of the library has one in this group of screens. Unless noted, the call rests on the fitted dose curve; in most records, active means well fitted curve in the direction sought with a large enough effect; inconclusive means small, poorly fitted or top-dose-only effect, or another doubt; inactive means no such curve, though single readings can be large; an effect the other way counts as inactive or inconclusive.

SMILES	LmPK inhibitor	Cycloheximide cs	Shiga inhibitor	Giardia FBPA inh-1	NS1 function inh	Giardia growth	Mammal cell tox	Giardia FBPA inh-2	Rabbit aldolase	GAPDH counter
O=c1oc2c(O)c(O)cc3c(=O)oc4c(O)c(O)cc1c4c23	8%	-2	-6	2µM*	-2%	15%	4%	?	?	?
O=S(=O)(c1ccc(Cl)cc1)N1CCN(c2nc(-c3ccc(F)cc3)nc3cc(Cl)ccc23)CC1	nt	3	3	nt	nt	nt	nt	nt	nt	nt
CC(C)[C@@H](CC(=O)N[C@@H]1CCNC[C@H]1C(=O)N[C@H](CC(=O)N[C@@H](CCC(=O)O)CC(=O)O)Cc1ccccc1)NC(=O)C[C@H](CO)NC(=O)[C@@H]1CCCC[C@H]1N	nt	nt	nt	14%	nt	nt	nt	nt	nt	nt
O=C(Cn1ccc2cc(S(=O)(=O)N3CCCC3)ccc21)NCCc1ccccc1	-5%	6	19	19%	7%	nt	nt	nt	nt	nt
O=C(Nc1cnccn1)c1ccncc1	-2%	1	-2	13%	2%	nt	nt	nt	nt	nt
CN(C)C(=O)c1ccc(-c2ccc3ncnc(Nc4ccccc4)c3c2)cc1	nt	nt	nt	-8%	nt	nt	nt	nt	nt	nt
CC(=O)Cn1ncc(Br)c(Br)c1=O	0%	0	-16	1%	-6%	nt	nt	nt	nt	nt
CCCN(CCC)CCNC(=O)C1(O)c2ccccc2NC(=O)N1c1cccc(OC)c1 (centres undefined)	0%	-3	-6	3%	3%	nt	nt	nt	nt	nt
COc1ccc(/C=N/Nc2cc(C)nc3ccc(OC)cc23)c(OC)c1	-1%	-1	14	14%	-16%	nt	nt	nt	nt	nt
COc1ccc(OCC2CC3C(CCC(C)C3c3ccc(Br)cc3)C(=O)O2)cc1 (centres undefined)	nt	nt	nt	0%[12.9 µM]	nt	nt	nt	nt	nt	nt
O=C(NC(=S)N1CCN(C/C=C/c2ccccc2)CC1)c1cccnc1	-3%	-2	24	11µM*	2%	11%	10%	-3%	7%	-1%
O=S(=O)(Nc1cccnc1)c1ccc(Br)c2ccccc12	-1%	-3	-17	-4%	10%	nt	nt	nt	nt	nt
CC(=O)Nc1ccc(NC(=O)C/C(C)=N/NC(=O)c2cccc3ccccc23)cc1	-3%	-3	-2	4%	-14%	nt	nt	nt	nt	nt
CC(=O)Nc1ccc(NC(=O)Cn2cnc(S(=O)(=O)N3CCOCC3)c2)cc1	-3%	-6	-4	nt	1%	nt	nt	nt	nt	nt
O=C(O)c1ncn(Cc2ccc(Br)cc2)c1C(=O)O	0%	-1	-12	14µM*	nt	-20%	1%	21%	22%	25%
COc1ccc(C)cc1NC(=O)CSc1nc2ccccc2nc1N1CCCC1	1%	9	12	13%	24%	nt	nt	nt	nt	nt
NC(=O)COc1ccc(/C=N\NC(=O)c2ccc(-c3ccccc3)cc2)cc1	-7%	3	-23	nt	11%	nt	nt	nt	nt	nt
CCN1CCc2c(sc(NC(=S)NC(=O)c3ccccc3)c2C#N)C1	-3%	22	29	?	8%	nt	nt	nt	nt	nt
Cc1ccc(/C=C2\SC(=S)N(NS(=O)(=O)c3ccc(C)cc3)C2=O)cc1	-3%	1	-3	25µM*	-10%	24%	-8%	16%	8%	17%
CCc1oc(C(=O)OC)cc1CSC(=N)N	5%	0	12	18µM*	8%	-17%[10.4 µM]	-9%	-1%	6%	10%
CCOC(=O)c1c(O)c(O)c(C(=O)OCC)n1-c1ccccc1	1%	-1	7	20µM*	1%	19%	-7%	-16%	-27%	-18%
CCCC(=O)NC(c1ccco1)c1cc([N+](=O)[O-])c2cccnc2c1O (centres undefined)	-15%	10	-7	7.1µM*	nt	?	-7%	-28%	-25%	?
COc1cc(CN2CCN(S(=O)(=O)c3ccccc3)CC2)cc(OC)c1OC	-6%	-1	-8	25µM*	14%	24%	-9%	-3%	0%	9%
CCCc1cc(=O)n2[nH]c(NC(=O)c3ccco3)nc2n1	-1%	-4	-6	16µM*	10%	?	13%	-8%	-4%	-5%
Cc1cc(O)c(C(C)C)cc1N=Cc1cc([N+](=O)[O-])ccc1O	3%	2	4	?	-51%	18%[38.3 µM]	?	9.2µM*	13µM*	16µM*
SMILES	LmPK inhibitor	Cycloheximide cs	Shiga inhibitor	Giardia FBPA inh-1	NS1 function inh	Giardia growth	Mammal cell tox	Giardia FBPA inh-2	Rabbit aldolase	GAPDH counter
O=C(NNC(=O)c1cccc(Br)c1)Nc1ccc(Cl)cc1	-1%	-4	-9	4%	7%	nt	nt	nt	nt	nt
CCOC(=O)c1ccc(N=Nc2c(C)[nH]n(-c3ccccc3)c2=O)cc1	0%	-2	-5	10µM*	-6%	?	9%	1%	1%	9%
Cc1oc(C)c2c(=O)ccc3c(c12)OC(N)=C(C#N)C3c1ccccc1Cl (centres undefined)	2%	8	-6	11µM*	9%	13%	-16%	-5%	-3%	1%
O=C(O)c1cc(Br)ccn1	-2%[11.5 µM]	-2	-5	16µM*	nt	-8%[10.4 µM]	9%	1%	0%	4%
CSc1ccc(CN(C)CCc2ccccn2)cc1	-7%	1	-1	14µM*	4%	-9%[10.4 µM]	3%	1%	0%	5%
C/C=C/C1Oc2ccc(OC)cc2N2C(=O)C(C)C(OCOC)C12 (centres undefined)	nt	nt	nt	-5%[12.9 µM]	nt	nt	nt	nt	nt	nt
CC(C(=O)Nc1ccccc1F)N1CCN(C)CC1 (centres undefined)	-1%	-5	7	16µM*	4%	9%	9%	4%	4%	13%
O=C(c1ccco1)N1CCC2(CCCN(c3cccc(-c4ccccc4)c3)C2)CC1	nt	nt	nt	-11%	nt	nt	nt	nt	nt	nt
CC1(C)CC(=O)C2=C(C1)Nc1ccccc1NC2c1cccc(F)c1 (centres undefined)	-6%	-3	-15	4%	11%	nt	nt	nt	nt	nt
Nc1nc(=S)c2ncn(C3OC(CO)C(O)C3O)c2[nH]1 (centres undefined)	1%	-4	9	6.3µM*	6%	3%[10.4 µM]	2%	1%	2%	1%
O=C(CSc1nnc(-c2ccccc2O)o1)N1CCc2ccccc2C1	8%	-2	-7	-5%	-1%	nt	nt	nt	nt	nt
Cn1cnc(Sc2ncnc3nc[nH]c23)c1[N+](=O)[O-]	13%	7	7	14µM*	4%	?	10%	1%	-3%	4%
COc1ccc(OC)c(CNc2ncc(-c3cccc([N+](=O)[O-])c3)n2C)c1	-3%	2	-9	28µM*	12%	?	-3%	-6%	1%	4%
